Assay [1] has as its target T1, Serine/threonine-protein kinase Nek9 (Homo sapiens) (UniProt Q8TD19).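 Note: each value is a mean percent inhibition of NEK9.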
T1 sequence (whole entry): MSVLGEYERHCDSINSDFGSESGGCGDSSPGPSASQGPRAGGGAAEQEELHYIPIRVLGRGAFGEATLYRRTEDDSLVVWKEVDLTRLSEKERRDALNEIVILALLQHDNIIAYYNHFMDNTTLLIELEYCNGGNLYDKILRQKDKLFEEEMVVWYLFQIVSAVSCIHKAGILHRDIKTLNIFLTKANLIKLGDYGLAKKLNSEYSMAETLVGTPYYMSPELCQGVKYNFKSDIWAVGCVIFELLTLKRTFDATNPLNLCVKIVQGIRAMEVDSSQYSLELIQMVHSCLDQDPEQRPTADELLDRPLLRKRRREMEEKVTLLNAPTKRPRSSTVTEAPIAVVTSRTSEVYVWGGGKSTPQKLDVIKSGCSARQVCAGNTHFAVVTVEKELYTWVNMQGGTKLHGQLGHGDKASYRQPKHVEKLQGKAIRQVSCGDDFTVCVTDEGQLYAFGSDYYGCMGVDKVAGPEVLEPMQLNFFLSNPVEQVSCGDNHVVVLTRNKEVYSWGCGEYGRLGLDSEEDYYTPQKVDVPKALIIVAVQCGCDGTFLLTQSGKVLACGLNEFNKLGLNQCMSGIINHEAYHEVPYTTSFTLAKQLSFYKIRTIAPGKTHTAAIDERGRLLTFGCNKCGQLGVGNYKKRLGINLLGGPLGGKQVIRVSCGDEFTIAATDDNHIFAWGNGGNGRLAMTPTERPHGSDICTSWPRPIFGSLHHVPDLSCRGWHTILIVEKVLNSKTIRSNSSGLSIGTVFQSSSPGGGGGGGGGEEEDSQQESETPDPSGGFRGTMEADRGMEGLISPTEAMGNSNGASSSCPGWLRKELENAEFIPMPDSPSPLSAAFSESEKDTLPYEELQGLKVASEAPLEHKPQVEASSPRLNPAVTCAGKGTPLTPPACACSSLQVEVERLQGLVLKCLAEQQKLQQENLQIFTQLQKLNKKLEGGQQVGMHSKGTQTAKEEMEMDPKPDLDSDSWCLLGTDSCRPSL
The settings on record: at 1 µM.

In assay [2] the target is Serine/threonine-protein kinase PLK1 (Homo sapiens) (UniProt P53350). The settings on record: at 0.1 µM.
Assay [3] shares this target. The settings on record: at 1 µM.
Assay [4] addresses T2, Dual specificity protein kinase TTK (Homo sapiens) (UniProt P33981).
T2 sequence (whole entry): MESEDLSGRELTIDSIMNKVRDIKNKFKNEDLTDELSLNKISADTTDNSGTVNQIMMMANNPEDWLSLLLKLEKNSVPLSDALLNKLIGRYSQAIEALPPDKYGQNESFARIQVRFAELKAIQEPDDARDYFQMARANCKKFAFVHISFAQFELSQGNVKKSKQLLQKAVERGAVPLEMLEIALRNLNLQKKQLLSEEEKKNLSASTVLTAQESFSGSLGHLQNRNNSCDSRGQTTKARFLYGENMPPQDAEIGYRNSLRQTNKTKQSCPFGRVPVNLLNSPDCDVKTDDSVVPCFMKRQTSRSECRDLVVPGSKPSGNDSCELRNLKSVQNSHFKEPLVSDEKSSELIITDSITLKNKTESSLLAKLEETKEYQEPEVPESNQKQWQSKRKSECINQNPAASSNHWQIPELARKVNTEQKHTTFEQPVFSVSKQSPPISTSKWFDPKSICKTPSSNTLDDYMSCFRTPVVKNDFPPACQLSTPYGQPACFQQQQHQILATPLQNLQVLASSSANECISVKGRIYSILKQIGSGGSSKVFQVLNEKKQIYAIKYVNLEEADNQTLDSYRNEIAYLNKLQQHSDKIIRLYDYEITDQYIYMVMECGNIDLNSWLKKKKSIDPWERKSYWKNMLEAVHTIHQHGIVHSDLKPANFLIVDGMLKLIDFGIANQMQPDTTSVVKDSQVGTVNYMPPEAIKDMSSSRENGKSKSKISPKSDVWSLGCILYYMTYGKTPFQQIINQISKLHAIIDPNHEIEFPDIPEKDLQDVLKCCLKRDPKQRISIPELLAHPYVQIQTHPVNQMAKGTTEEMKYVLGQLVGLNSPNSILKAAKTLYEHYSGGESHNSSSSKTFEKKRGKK
The settings on record: at 0.1 µM.

Assay [5] deals with T3, Receptor-type tyrosine-protein kinase FLT3 (Homo sapiens), P36888 [D835Y].
T3 sequence (whole entry): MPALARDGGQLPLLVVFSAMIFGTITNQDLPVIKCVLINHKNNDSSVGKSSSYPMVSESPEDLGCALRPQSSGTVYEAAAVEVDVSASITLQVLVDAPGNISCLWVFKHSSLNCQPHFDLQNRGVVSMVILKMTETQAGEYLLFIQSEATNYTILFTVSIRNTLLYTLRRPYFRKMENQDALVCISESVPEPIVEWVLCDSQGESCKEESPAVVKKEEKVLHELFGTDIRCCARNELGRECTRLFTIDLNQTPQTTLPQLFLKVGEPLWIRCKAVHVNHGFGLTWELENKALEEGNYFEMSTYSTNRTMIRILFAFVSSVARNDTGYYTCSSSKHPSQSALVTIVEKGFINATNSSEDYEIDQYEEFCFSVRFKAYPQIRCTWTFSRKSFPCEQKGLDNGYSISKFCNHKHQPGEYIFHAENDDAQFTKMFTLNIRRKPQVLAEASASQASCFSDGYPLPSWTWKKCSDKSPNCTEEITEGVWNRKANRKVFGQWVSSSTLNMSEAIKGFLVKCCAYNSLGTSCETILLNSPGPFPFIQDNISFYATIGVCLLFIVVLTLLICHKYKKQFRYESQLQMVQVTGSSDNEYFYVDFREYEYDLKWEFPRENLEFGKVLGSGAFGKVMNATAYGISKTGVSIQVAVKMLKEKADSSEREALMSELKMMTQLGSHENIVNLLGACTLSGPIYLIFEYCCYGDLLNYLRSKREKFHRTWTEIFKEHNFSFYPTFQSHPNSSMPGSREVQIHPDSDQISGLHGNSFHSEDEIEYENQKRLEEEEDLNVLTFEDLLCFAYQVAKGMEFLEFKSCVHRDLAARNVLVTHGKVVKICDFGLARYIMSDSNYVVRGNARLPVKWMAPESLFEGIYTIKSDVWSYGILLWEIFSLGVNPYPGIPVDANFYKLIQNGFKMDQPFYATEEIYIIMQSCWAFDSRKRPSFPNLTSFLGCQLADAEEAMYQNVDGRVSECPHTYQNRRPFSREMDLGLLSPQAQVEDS
The settings on record: at 1 µM.

Assay [6] deals with Vascular endothelial growth factor receptor 3 (Homo sapiens) (UniProt P35916). As to conditions: at 0.1 µM.
For assay [7] the target is unchanged. The settings on record: at 1 µM.
In assay [8] the target is Macrophage colony-stimulating factor 1 receptor (Homo sapiens) (UniProt P07333). As to conditions: at 0.1 µM.
For assay [9] the target is unchanged. The settings on record: at 1 µM.
The target in assay [10] is Tyrosine-protein kinase Fyn (Homo sapiens) (UniProt P06241). The settings on record: at 0.1 µM.
Assay [11] has the same target. The settings on record: at 1 µM.
Assay [12] addresses Tyrosine-protein kinase HCK (Homo sapiens) (UniProt P08631). As to conditions: at 0.1 µM.
The target is the same in assay [13]. The settings on record: at 1 µM.
Assay [14] concerns the target Insulin-like growth factor 1 receptor (Homo sapiens) (UniProt P08069). The settings on record: at 0.1 µM.
For assay [15] the target is unchanged. The settings on record: at 1 µM.
Assay [16] addresses Insulin receptor (Homo sapiens) (UniProt P06213). As to conditions: at 0.1 µM.
The target is the same in assay [17]. The settings on record: at 1 µM.
Assay [18] has as its target Insulin receptor-related protein (Homo sapiens) (UniProt P14616). The settings on record: at 0.1 µM.
Assay [19] has the same target. As to conditions: at 1 µM.
Assay [20] concerns the target T4, Tyrosine-protein kinase ITK/TSK (Homo sapiens) (UniProt Q08881).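 Note: mean percent inhibition of ITK from the GSK PKIS screen.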
T4 sequence (whole entry): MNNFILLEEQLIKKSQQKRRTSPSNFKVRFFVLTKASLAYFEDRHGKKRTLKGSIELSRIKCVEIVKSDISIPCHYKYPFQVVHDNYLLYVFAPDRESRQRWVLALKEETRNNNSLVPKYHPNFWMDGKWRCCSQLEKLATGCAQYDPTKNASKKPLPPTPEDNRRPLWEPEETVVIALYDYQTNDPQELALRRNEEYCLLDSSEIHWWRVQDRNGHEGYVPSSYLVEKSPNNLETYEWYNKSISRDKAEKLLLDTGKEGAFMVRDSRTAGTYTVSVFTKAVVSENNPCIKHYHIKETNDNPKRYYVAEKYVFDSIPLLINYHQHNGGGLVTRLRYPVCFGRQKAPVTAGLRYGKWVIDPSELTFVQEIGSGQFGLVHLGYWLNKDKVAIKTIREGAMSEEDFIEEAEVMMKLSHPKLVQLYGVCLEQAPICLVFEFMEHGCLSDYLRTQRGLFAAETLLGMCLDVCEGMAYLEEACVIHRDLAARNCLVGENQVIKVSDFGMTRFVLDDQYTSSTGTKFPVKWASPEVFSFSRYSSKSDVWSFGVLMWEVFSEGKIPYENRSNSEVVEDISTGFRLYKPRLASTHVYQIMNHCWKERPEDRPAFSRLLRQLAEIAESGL
The settings on record: at 0.1 µM.

Insulin receptor (Homo sapiens), sequence (P06213 28-758 limits assumed): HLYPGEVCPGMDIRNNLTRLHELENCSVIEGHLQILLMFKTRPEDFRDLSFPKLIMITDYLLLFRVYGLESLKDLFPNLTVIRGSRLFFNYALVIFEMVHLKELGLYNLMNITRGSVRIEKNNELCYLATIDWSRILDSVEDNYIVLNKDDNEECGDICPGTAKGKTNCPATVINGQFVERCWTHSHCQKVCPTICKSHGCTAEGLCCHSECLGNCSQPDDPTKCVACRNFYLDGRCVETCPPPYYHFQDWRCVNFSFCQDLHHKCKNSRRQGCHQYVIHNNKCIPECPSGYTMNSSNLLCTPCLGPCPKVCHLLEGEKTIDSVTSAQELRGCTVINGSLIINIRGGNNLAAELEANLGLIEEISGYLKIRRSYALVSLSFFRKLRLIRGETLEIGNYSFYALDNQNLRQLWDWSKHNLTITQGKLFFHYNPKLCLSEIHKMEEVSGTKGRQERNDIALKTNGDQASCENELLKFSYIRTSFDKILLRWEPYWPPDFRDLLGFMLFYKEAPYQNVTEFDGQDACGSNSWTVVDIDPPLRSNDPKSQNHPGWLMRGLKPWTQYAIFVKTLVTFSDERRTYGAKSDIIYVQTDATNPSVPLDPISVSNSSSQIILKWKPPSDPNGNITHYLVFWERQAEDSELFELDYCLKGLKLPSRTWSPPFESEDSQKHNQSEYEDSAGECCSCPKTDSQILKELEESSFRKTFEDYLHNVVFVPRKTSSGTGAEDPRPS
Insulin receptor (Homo sapiens), sequence (P06213 763-1382 limits assumed): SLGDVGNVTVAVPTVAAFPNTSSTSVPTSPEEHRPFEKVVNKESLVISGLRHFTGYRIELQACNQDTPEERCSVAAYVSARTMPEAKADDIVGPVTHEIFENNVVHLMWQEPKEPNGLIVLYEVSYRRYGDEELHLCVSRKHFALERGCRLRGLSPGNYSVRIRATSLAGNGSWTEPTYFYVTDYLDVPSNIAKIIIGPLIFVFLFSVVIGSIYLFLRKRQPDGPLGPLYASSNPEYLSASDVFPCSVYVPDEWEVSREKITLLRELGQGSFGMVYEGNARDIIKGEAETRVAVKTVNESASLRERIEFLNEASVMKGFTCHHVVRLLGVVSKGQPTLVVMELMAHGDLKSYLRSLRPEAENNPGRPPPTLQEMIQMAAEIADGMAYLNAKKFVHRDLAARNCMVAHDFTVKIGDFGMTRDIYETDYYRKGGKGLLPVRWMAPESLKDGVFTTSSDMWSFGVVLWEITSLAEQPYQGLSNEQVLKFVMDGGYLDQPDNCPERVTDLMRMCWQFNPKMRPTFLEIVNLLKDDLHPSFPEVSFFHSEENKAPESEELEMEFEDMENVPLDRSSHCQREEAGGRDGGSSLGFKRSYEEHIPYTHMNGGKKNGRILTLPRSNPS
Serine/threonine-protein kinase PLK1 (Homo sapiens), sequence (P53350 whole entry): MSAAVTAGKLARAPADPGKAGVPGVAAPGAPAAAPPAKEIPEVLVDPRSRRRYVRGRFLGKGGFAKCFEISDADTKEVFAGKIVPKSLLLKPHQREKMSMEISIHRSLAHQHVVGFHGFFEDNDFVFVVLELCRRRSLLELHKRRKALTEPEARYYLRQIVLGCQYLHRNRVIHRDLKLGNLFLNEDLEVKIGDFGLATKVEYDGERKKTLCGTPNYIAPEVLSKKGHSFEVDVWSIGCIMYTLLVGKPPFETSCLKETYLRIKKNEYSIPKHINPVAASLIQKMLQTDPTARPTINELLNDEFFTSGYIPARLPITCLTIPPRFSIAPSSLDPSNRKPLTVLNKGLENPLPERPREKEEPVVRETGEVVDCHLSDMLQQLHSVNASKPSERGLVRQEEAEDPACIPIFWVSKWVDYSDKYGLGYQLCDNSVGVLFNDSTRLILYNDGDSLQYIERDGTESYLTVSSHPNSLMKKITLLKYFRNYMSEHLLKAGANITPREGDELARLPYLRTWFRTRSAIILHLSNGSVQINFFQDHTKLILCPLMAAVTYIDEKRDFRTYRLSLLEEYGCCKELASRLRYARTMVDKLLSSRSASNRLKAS
Insulin receptor-related protein (Homo sapiens), sequence (P14616 27-742 limits assumed): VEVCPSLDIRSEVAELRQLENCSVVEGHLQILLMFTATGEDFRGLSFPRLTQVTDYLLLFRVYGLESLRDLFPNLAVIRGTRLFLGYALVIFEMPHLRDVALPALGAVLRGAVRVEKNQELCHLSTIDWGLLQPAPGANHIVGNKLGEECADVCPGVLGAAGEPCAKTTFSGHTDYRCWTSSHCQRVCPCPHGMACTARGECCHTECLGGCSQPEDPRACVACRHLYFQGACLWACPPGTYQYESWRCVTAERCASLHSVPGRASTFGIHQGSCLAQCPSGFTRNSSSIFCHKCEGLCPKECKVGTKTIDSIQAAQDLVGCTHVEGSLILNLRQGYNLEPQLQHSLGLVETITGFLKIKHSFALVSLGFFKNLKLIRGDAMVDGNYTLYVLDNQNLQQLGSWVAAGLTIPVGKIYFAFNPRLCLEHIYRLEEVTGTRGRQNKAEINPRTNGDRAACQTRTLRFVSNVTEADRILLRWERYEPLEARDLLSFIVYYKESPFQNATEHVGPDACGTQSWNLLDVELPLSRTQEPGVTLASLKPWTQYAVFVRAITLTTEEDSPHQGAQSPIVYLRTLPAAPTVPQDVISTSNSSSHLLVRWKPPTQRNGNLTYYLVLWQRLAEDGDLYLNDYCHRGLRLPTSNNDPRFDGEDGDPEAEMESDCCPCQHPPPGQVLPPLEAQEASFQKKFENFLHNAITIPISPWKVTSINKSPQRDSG
Insulin receptor-related protein (Homo sapiens), sequence (P14616 747-1297 limits assumed): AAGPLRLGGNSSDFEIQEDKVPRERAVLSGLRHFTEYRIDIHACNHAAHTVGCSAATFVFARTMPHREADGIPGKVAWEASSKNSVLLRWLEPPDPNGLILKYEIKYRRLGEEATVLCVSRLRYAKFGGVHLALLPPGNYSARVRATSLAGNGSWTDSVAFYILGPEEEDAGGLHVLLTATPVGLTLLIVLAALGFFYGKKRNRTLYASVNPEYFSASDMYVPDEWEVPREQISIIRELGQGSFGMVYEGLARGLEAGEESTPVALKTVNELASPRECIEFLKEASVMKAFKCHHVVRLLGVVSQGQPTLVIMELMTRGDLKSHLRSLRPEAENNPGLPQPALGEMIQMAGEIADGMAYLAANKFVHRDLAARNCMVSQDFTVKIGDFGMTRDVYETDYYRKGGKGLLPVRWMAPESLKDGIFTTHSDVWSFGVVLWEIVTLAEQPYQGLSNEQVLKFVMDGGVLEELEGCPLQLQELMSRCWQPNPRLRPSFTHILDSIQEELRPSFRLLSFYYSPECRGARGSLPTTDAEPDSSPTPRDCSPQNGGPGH
Vascular endothelial growth factor receptor 3 (Homo sapiens), sequence (P35916 whole entry): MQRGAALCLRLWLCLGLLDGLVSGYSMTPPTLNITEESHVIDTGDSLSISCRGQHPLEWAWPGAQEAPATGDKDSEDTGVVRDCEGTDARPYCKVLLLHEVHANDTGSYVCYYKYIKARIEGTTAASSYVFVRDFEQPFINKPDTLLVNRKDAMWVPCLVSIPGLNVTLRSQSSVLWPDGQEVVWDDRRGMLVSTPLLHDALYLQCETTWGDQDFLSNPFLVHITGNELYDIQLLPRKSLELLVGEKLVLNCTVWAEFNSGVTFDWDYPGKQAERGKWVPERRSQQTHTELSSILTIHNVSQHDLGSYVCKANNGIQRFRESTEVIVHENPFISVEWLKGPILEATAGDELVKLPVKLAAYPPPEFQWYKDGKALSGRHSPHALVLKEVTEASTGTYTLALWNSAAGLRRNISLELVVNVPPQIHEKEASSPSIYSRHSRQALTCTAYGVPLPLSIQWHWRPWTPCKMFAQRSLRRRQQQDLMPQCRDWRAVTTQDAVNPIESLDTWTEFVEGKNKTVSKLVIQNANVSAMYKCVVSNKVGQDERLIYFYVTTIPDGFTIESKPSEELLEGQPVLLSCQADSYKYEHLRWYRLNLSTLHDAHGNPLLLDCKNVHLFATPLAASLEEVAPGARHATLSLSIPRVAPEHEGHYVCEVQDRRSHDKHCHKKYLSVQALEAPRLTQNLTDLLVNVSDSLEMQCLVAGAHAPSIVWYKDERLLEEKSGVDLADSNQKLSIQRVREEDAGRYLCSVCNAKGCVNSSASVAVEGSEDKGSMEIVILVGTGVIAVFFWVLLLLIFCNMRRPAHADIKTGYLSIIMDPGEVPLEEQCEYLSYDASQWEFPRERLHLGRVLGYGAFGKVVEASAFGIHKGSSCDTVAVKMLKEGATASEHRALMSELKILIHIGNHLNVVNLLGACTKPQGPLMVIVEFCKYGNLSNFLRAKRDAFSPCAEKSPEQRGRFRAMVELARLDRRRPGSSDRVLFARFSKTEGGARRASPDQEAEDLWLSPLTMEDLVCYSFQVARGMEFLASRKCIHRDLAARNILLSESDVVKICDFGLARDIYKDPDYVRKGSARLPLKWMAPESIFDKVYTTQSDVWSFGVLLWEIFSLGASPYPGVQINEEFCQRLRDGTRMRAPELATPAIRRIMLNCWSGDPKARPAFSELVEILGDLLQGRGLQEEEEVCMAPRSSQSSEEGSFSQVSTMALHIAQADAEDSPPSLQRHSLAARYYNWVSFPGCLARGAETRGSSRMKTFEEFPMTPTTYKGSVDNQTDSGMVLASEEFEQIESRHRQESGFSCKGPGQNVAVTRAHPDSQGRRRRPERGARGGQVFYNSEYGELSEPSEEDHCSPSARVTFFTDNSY

Take `Cc1ccc2c(-c3ccnc(Nc4ccc5c(c4)OCCO5)n3)c(-c3ccc(C(F)(F)F)cc3)nn2n1`: the inhibition was 1.95% in [1]; -2.52% in assay [2]; 2.75% in assay [3]; 4.62% in assay [4]; -0.37% in assay [5]; -1.78% in assay [6]. For the same compound, the inhibition was 2.51% in assay [7]; -1.16% in assay [8]; 14.6% in assay [9]; 1.42% in assay [10]; 5.39% in assay [11]; 1.01% in [12]. The inhibition in [13] was 2.01%; in [14], -4.21%; in assay [15], 0.39%; in assay [16], -0.36%; in assay [17] it was 1.45%; in [18] it was 1.35%. The figures for the inhibition in assay [19] and in [20] were 0.34% and -1.23%, respectively.
On to `Oc1cccc(-c2nc(-c3ccccc3)[nH]c2-c2ccncc2)c1`, for which the inhibition worked out at 6.73% in assay [1]; 4.15% in assay [2]; 1.85% in assay [3]; 3.33% in [4]; 22.4% in [5]; 7.41% in assay [6]. For the same compound, the inhibition was 30.4% in [7]; 1.63% in assay [8]; 5.02% in assay [9]; 3.67% in assay [10]; 17.9% in [11]; 13.7% in assay [12]. Further, the inhibition in assay [13] stood at 51.2%; in assay [14] it was 2.68%; in [15], 5.15%; in [16], 1.16%; in assay [17], 2.18%; in assay [18], 2.79%. In addition, the inhibition amounted to 0.88% in assay [19] and 1.78% in assay [20].
`Nc1nccc(-c2c(-c3ccc(F)cc3)nn3cc(C(F)(F)F)ccc23)n1`: the inhibition was 0.92% in assay [1]; 2.53% in assay [2]; 0.4% in [3]; 1.73% in assay [4]; -4.89% in assay [5]; 0.03% in assay [6]. Moreover, the inhibition in assay [7] was -1.18%; in assay [8] it was -4.62%; in assay [9] it was 7.32%; in assay [10], 0.43%; in assay [11] it was 2.33%; in assay [12], -0.1%. The inhibition in assay [13] is -0.25%; in [14], -1.56%; in [15] it was 1.35%; in assay [16], 1.38%; in assay [17], 2.01%; in assay [18], 1.17%. The inhibition in assay [19] is 1.01%; in [20], -1.78%.

These data come from ChEMBL document CHEMBL1961873, “Compounds: GSK PKIS; Assays: Nanosyn kinase panel” (2012).
